The panel holds about 83,000 compounds, 20% with a hit somewhere; the sample as a whole holds those more often.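 Cell lines were cultured in 96-well plates, exposed to a single compound concentration, and assessed for percent growth 48 hours later.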 Calls of active or inactive are those of the source. Rule for the calls: active = growth percent below 10; inactive = the rest.
Key:
Assay in all cases: NCI-60 one-dose screen, 48 h (100 = growth as untreated, 0 = no growth, -100 = all killed)
Conditions in all cases: 10 µM unless noted
NCI-H23 lung = system: NCI-H23 lung
NCI-H226 lung = system: NCI-H226 lung
NCI-H322M lung = system: NCI-H322M lung
HOP-62 NSCLC = system: HOP-62 NSCLC
NCI-H460 lung = system: NCI-H460 lung
HOP-92 NSCLC = system: HOP-92 NSCLC
NCI-H522 lung = system: NCI-H522 lung
A549/ATCC NSCLC = system: A549/ATCC NSCLC
786-0 renal = system: 786-0 renal
COLO 205 colon = system: COLO 205 colon
DU-145 prostate = system: DU-145 prostate
K-562 leukemia = system: K-562 leukemia
MALME-3M melanoma = system: MALME-3M melanoma
MDA-MB-231 breast = system: MDA-MB-231 breast
RXF 393 renal = system: RXF 393 renal
SF-268 CNS = system: SF-268 CNS
SF-295 CNS = system: SF-295 CNS
SF-539 CNS = system: SF-539 CNS
UACC-257 melanoma = system: UACC-257 melanoma
M14 melanoma = system: M14 melanoma

Measured: growth

O=C(Nc1nc2cc(C(=O)N3CCN(C(c4ccccc4)c4ccccc4)CC3)ccc2o1)c1ccc(NC2CCCCC2)c([N+](=O)[O-])c1
inactive: NCI-H23 lung 69.5% | NCI-H226 lung 65.1% | NCI-H322M lung 59.4% | HOP-62 NSCLC 47.4% | NCI-H460 lung 46.8% | HOP-92 NSCLC 73.3% | NCI-H522 lung 64.2% | A549/ATCC NSCLC 56.1% | 786-0 renal 53.6% | COLO 205 colon 79.7% | DU-145 prostate 61.9% | K-562 leukemia 47% | MALME-3M melanoma 68.7% | MDA-MB-231 breast 75% | RXF 393 renal 74.9% | SF-268 CNS 58.2% | SF-295 CNS 42.1% | SF-539 CNS 59.9% | UACC-257 melanoma 62.2% | M14 melanoma 58.2%

COc1ccc(F)cc1/C=C/C(=O)/C=C(/C=C/c1cc(F)ccc1OC)OB(F)F
inactive: NCI-H23 lung 35.2% | NCI-H226 lung 97.9% | NCI-H322M lung 103% | HOP-62 NSCLC 86.1% | NCI-H460 lung 75.2% | HOP-92 NSCLC 56.1% | A549/ATCC NSCLC 71.7% | 786-0 renal 19.4% | COLO 205 colon 10.8% | DU-145 prostate 37.9% | MDA-MB-231 breast 32.5% | RXF 393 renal 18% | SF-268 CNS 80.2% | SF-295 CNS 93.8% | SF-539 CNS 61.1% | UACC-257 melanoma 48.8%
active: NCI-H522 lung -20.7% | K-562 leukemia 7.73% | MALME-3M melanoma 5.69% | M14 melanoma 9.74%

Cn1c(I)c(C#CCO[Si](C)(C)C(C)(C)C)c(=O)[nH]c1=O
active: K-562 leukemia 2.55% | MALME-3M melanoma -51.2% | RXF 393 renal -15.3%
inactive: NCI-H23 lung 96.4% | NCI-H226 lung 108% | NCI-H322M lung 95.5% | HOP-62 NSCLC 96.9% | NCI-H460 lung 106% | HOP-92 NSCLC 59.4% | NCI-H522 lung 74.2% | A549/ATCC NSCLC 107% | 786-0 renal 99% | COLO 205 colon 82.7% | DU-145 prostate 99.9% | MDA-MB-231 breast 91.5% | SF-268 CNS 105% | SF-295 CNS 101% | SF-539 CNS 104% | UACC-257 melanoma 96.6% | M14 melanoma 83.1%

CCC1=C[C@@H]2C[C@]3(C(=O)OC)c4[nH]c5ccccc5c4CC[N@+](CC(=O)Nc4cc5c(cc4OC)N(C)[C@H]4[C@@](O)(C(=O)OC)[C@H](OC(C)=O)[C@]6(CC)C=CCN7CC[C@]54[C@@H]76)(C2)[C@H]13
inactive: NCI-H23 lung 104% | NCI-H226 lung 98.7% | NCI-H322M lung 102% | HOP-62 NSCLC 99.5% | NCI-H460 lung 109% | HOP-92 NSCLC 88% | NCI-H522 lung 92.4% | A549/ATCC NSCLC 100% | 786-0 renal 99.1% | COLO 205 colon 104% | DU-145 prostate 117% | K-562 leukemia 106% | MALME-3M melanoma 102% | MDA-MB-231 breast 98.2% | RXF 393 renal 114% | SF-268 CNS 105% | SF-295 CNS 107% | SF-539 CNS 106% | UACC-257 melanoma 101% | M14 melanoma 97.7%

Cc1cn(-c2cc(NC(=O)c3cccc(C#Cc4cccc5[nH]nc(N)c45)c3)cc(C(F)(F)F)c2)cn1
inactive: NCI-H23 lung 37.1% | NCI-H226 lung 22.1% | NCI-H322M lung 66% | HOP-62 NSCLC 55.5% | NCI-H460 lung 30.5% | NCI-H522 lung 39.9% | A549/ATCC NSCLC 45.4% | 786-0 renal 26.5% | COLO 205 colon 18.6% | DU-145 prostate 57.6% | MALME-3M melanoma 12.4% | MDA-MB-231 breast 16.9% | SF-268 CNS 53.2% | SF-295 CNS 27.5% | UACC-257 melanoma 41.4%
active: HOP-92 NSCLC -16.6% | K-562 leukemia 3.17% | RXF 393 renal -6.88% | SF-539 CNS 6.24% | M14 melanoma 7.33%

Fc1cnccc1C1CC(c2ccc(N3CCNCC3)cc2)=NN1 (stereo not given)
inactive: NCI-H23 lung 83.8% | NCI-H226 lung 82.9% | NCI-H322M lung 89.3% | HOP-62 NSCLC 83.2% | NCI-H460 lung 94.9% | HOP-92 NSCLC 72.4% | NCI-H522 lung 81.9% | A549/ATCC NSCLC 76.2% | 786-0 renal 111% | COLO 205 colon 95.7% | DU-145 prostate 107% | K-562 leukemia 77.9% | MALME-3M melanoma 93.4% | MDA-MB-231 breast 84.6% | RXF 393 renal 105% | SF-268 CNS 107% | SF-295 CNS 98% | SF-539 CNS 104% | UACC-257 melanoma 83.1% | M14 melanoma 95.9%

c1ccc(Cn2cc3c(c2)-c2oncc2CC3)cc1
active: NCI-H460 lung 8.32% | MDA-MB-231 breast 8.74% | RXF 393 renal 0.371% | SF-539 CNS -9.18%
inactive: NCI-H23 lung 46.6% | NCI-H226 lung 53% | NCI-H322M lung 60.4% | HOP-62 NSCLC 21.1% | HOP-92 NSCLC 65.4% | NCI-H522 lung 21.3% | A549/ATCC NSCLC 23.2% | 786-0 renal 37.1% | COLO 205 colon 15.9% | DU-145 prostate 19.6% | K-562 leukemia 13.9% | MALME-3M melanoma 86% | SF-268 CNS 37.2% | SF-295 CNS 20.3% | UACC-257 melanoma 82.8% | M14 melanoma 19.9%

Nc1nc2ccc(-c3nc4ccc5[nH]ncc5c4c4c3CCCC4)cc2s1
inactive: NCI-H23 lung 100% | NCI-H226 lung 112% | NCI-H322M lung 101% | HOP-62 NSCLC 101% | NCI-H460 lung 107% | HOP-92 NSCLC 106% | NCI-H522 lung 86.8% | A549/ATCC NSCLC 91.8% | 786-0 renal 108% | COLO 205 colon 106% | DU-145 prostate 111% | K-562 leukemia 94.9% | MALME-3M melanoma 94.5% | MDA-MB-231 breast 106% | RXF 393 renal 109% | SF-268 CNS 98.8% | SF-295 CNS 108% | SF-539 CNS 106% | UACC-257 melanoma 88.1% | M14 melanoma 101%

CSc1nnc(-c2cc3c([nH]c4ccccc43)c(-c3cccc(O)c3)n2)n1-c1ccccc1
inactive: NCI-H23 lung 55.1% | NCI-H226 lung 51.6% | NCI-H322M lung 43.3% | HOP-62 NSCLC 47.6% | NCI-H460 lung 12.1% | HOP-92 NSCLC 48.7% | A549/ATCC NSCLC 46.1% | 786-0 renal 24.1% | COLO 205 colon 85.3% | DU-145 prostate 33.9% | K-562 leukemia 15.8% | MALME-3M melanoma 22.1% | MDA-MB-231 breast 34.6% | SF-268 CNS 39.5% | SF-295 CNS 24.8% | UACC-257 melanoma 59.9% | M14 melanoma 14.5%
active: NCI-H522 lung -15% | RXF 393 renal 9.95% | SF-539 CNS -7.08%

O=C(NCc1ccc(Cl)cc1Cl)C1CCC(=O)N1c1cccs1 (stereo not given)
inactive: NCI-H23 lung 91% | NCI-H226 lung 103% | NCI-H322M lung 104% | HOP-62 NSCLC 92.9% | NCI-H460 lung 104% | HOP-92 NSCLC 103% | NCI-H522 lung 76.8% | A549/ATCC NSCLC 86.3% | 786-0 renal 94% | COLO 205 colon 96.8% | DU-145 prostate 108% | K-562 leukemia 108% | MALME-3M melanoma 96.3% | MDA-MB-231 breast 96.5% | RXF 393 renal 109% | SF-268 CNS 100% | SF-295 CNS 90.8% | SF-539 CNS 93.6% | UACC-257 melanoma 90.8% | M14 melanoma 104%

COc1ccc(C(=O)c2cc3c(N)c(C(=O)Nc4ccc(C)cc4)sc3nc2C)cc1
inactive: NCI-H23 lung 43.3% | NCI-H226 lung 57.2% | NCI-H322M lung 48.9% | HOP-62 NSCLC 36.3% | HOP-92 NSCLC 70.8% | NCI-H522 lung 13.3% | A549/ATCC NSCLC 22.3% | 786-0 renal 42.9% | COLO 205 colon 18.7% | DU-145 prostate 17.3% | K-562 leukemia 13.6% | MALME-3M melanoma 36.1% | MDA-MB-231 breast 22% | SF-268 CNS 39.4% | UACC-257 melanoma 58.1% | M14 melanoma 17.3%
active: NCI-H460 lung 4.1% | RXF 393 renal -20.4% | SF-295 CNS 10% | SF-539 CNS -16%

Cc1ccccc1/C=C/C(=O)c1cccc(OCCCCOc2cccc(C(=O)/C=C/c3ccccc3C)c2)c1
inactive: NCI-H23 lung 94.6% | NCI-H226 lung 91.7% | NCI-H322M lung 92.1% | HOP-62 NSCLC 102% | NCI-H460 lung 98.1% | HOP-92 NSCLC 93.6% | NCI-H522 lung 85.8% | A549/ATCC NSCLC 84.2% | 786-0 renal 96.4% | COLO 205 colon 106% | DU-145 prostate 98% | K-562 leukemia 97.1% | MALME-3M melanoma 96.9% | MDA-MB-231 breast 95% | RXF 393 renal 98.6% | SF-268 CNS 102% | SF-295 CNS 97.7% | SF-539 CNS 105% | UACC-257 melanoma 92.2% | M14 melanoma 97.9%

CCOC(=O)[C@@H]1CSC(CC)=C(C(=O)O)N1
active: HOP-92 NSCLC -35.1% | K-562 leukemia 8.66%
inactive: NCI-H23 lung 103% | NCI-H226 lung 98.2% | NCI-H322M lung 92.7% | HOP-62 NSCLC 89.2% | NCI-H460 lung 110% | NCI-H522 lung 93.6% | A549/ATCC NSCLC 90.7% | 786-0 renal 92.2% | COLO 205 colon 100% | DU-145 prostate 118% | MALME-3M melanoma 104% | MDA-MB-231 breast 105% | RXF 393 renal 109% | SF-268 CNS 116% | SF-295 CNS 111% | SF-539 CNS 93.4% | UACC-257 melanoma 89.1% | M14 melanoma 98.6%

O=C1C(Cl)=C(Nc2ccc(S(=O)(=O)N3CCOCC3)cc2)C(=O)c2ccccc21
inactive: NCI-H23 lung 83.5% | NCI-H226 lung 84.5% | NCI-H322M lung 99.8% | HOP-62 NSCLC 86.3% | NCI-H460 lung 94.9% | HOP-92 NSCLC 25.7% | NCI-H522 lung 21% | A549/ATCC NSCLC 80.8% | 786-0 renal 71% | COLO 205 colon 104% | DU-145 prostate 101% | MALME-3M melanoma 71.6% | MDA-MB-231 breast 31.3% | RXF 393 renal 56.4% | SF-268 CNS 78.3% | SF-295 CNS 99.7% | UACC-257 melanoma 66.4% | M14 melanoma 44.2%
active: K-562 leukemia 6.71% | SF-539 CNS 2.06%
